Assay outcomes: PubChem BioAssay, several laboratories
TLR9-MyD88 block: TLR9-MyD88 interaction inhibition. CHO BLA complementation TLR9-MyD88, CCF4 FRET ratio. inhibition, % at 4.98 µM. Q9NR96+Q99836. 340,000 compounds, 0.21% hits. AID 504734;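 active = inhibition above the mean over all tested compounds plus 3 SD, cut at about 21% in these data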;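 also: 0% = DMSO only wells and 100% = clavulanate BLA inhibitor control wells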
HTR2A ag: agonists of mouse serotonin 5-HT2A receptor (HTR2A); CHO-K1 mHTR2A beta-arrestin complementation, luminescence; percent of 30 µM serotonin response; activation, % at 7.6 µM; 360,000 compounds, 0.66% hits;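 active = activation above a run cutoff, the mean activation of all tested compounds plus 3 SD, cut at about 14% in these data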;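 also: 0% = plate median of compound wells and 100% = 30 µM serotonin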
TMEM16A act: mouse TMEM16A channel activation, primary screen | Q8BHY3 | HEK293 TMEM16A/YFP-H148Q/I152L, iodide quench fluorescence; active compounds read low | B-score at 10 µM | 340,000 compounds, 0.3% hits;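 active = fluorescence-ratio B-score plate-corrected deviation score at least 3 library SD below zero, with starting fluorescence score within 5 deviations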;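 also: channel opened by trigger with iodide after compound preincubation; score built on the fluorescence ratio of max minus min over baseline; more negative score means more quench and so TMEM16A activation or potentiation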
NOD2-RIPK2 inh: NOD2-RIPK2 protein interaction inhibition. O43353. CHO BLA complementation NOD2-RIPK2, CCF4 ratio. inhibition, % at 4.98 µM. 360,000 compounds, 0.38% hits; in the data active = inhibition above about 21%;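 also: 0% = vehicle only and 100% = reference blocker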
ANO1 block: inhibitors of mouse TMEM16A calcium-activated chloride channel; Q8BHY3; HEK293 TMEM16A/YFP iodide influx fluorescence, ionomycin; normalized B-score (activity score, 25-100; higher = stronger inhibition) at 10 µM; 310,000 compounds, 1.2% hits; AID 588511;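 active = ratio plate-corrected score three or more library SD toward inhibition, starting fluorescence score within five deviations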;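 also: score derived from kinetic fluorescence span divided by baseline fluorescence per well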
TLR4-MyD88 BLA: inhibitors of human TLR4-MyD88 binding. inhibition, % at 8.4 µM. AID 861. 200,000 compounds, 0.18% hits. HeLa CL3-4 TLR4/MyD88 BLA complementation, FRET ratio; in the data active = inhibition above about 25%;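 also: 0% = vehicle and 100% = reference inhibitor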
Target sequence (O00206 whole entry, looked up): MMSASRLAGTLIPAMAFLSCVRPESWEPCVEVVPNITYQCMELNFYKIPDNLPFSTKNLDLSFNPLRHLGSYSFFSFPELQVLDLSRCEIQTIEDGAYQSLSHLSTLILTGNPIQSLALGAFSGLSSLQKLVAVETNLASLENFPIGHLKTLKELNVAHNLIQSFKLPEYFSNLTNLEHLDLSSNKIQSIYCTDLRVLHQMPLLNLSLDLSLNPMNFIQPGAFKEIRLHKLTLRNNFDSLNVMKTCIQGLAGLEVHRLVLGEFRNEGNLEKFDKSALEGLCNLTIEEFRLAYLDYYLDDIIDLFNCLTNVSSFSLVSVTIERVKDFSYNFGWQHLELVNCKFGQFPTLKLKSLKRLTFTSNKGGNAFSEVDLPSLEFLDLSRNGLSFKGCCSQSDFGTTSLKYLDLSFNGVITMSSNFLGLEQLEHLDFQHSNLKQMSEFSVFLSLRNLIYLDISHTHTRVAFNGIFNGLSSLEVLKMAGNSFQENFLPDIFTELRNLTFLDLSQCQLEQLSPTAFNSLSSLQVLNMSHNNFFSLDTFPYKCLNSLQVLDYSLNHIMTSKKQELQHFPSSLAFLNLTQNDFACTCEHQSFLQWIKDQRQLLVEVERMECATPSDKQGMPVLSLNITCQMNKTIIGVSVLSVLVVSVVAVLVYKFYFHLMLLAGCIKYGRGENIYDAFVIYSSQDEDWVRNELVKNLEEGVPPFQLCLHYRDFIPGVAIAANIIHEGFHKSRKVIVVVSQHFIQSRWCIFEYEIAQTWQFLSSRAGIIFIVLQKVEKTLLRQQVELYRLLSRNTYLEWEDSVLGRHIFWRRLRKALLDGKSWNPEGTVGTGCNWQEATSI
Target sequence (Q99836 whole entry, looked up): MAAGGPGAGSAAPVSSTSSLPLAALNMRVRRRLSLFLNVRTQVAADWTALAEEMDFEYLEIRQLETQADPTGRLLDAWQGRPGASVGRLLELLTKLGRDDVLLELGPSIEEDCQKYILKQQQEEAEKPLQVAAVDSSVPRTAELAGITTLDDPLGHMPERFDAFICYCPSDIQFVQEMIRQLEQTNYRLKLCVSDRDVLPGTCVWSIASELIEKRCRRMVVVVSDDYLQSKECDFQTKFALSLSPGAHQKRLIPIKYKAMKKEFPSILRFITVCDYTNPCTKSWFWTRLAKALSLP
OPRM1 ag: activates human mu opioid receptor in HTR2A counterscreen. shares compounds with HTR2A ag. U2OS OPRM1 beta-arrestin PathHunter, luminescence; DMSO 0%, DAMGO 9.3 µM 100%. activation, % at 9.3 µM. 2,300 compounds, 5.3% hits. AID 624380;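 active = mean activation above the mean of DMSO-only wells plus 3 SD, cut at about 0.5% in these data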
m5-HT2A ag conf: mouse HTR2A agonism confirmed; shares compounds with HTR2A ag; CHO-K1 PathHunter beta-arrestin recruitment, luminescence; DMSO 0%, 30 µM serotonin 100%; activation, % at 7.6 µM; 2,300 compounds, 19% hits;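 active = mean activation across triplicates above the hit threshold derived in the original primary screen, cut at about 15% in these data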
* = called active by the depositor; i = inactive; / = no result given. Hits are enriched below; roughly 2.4% of the tested compounds scored in any of these assays.

SMILES	TLR9-MyD88 block	HTR2A ag	TMEM16A act	NOD2-RIPK2 inh	ANO1 block	TLR4-MyD88 BLA	OPRM1 ag	m5-HT2A ag conf
Cn1cccc1C(=O)Nc1ccc(N2CCOCC2)cc1	-24	15*	i	-6	/	/	0	2
O=C(NNC(=O)c1ccccc1C(=O)O)c1ccc(-c2ccccc2)cc1	/	/	/	/	i	-7	/	/
Cc1cc(NC(=O)COc2cccc([N+](=O)[O-])c2)no1	-4	18*	i	-1	i	/	0	-1
COc1ccccc1-c1cc(C(F)(F)F)nc(S(=O)(=O)CCCC(=O)NC(C)C)n1	-5	0	i	-4	i	-2	/	/
CCOC(=O)CSc1ccc(S(=O)(=O)N(CC)CC)cc1[N+](=O)[O-]	-4	17*	i	0	i	8	-1	-4
C=C(C)c1cccc(C(C)(C)NC(=O)Nc2ccc(OC)cc2)c1	1	17*	i	-4	i	-4	0	0
O=C(NNC(=O)c1ccc2ccccc2c1)c1cccc(Br)c1	-3	2	i	-3	/	/	/	/
O=C(NCCC1=CCCCC1)c1ccc(Cl)c(S(=O)(=O)N2CCOCC2)c1	6	-8	i	-2	i	-6	/	/
Clc1cccc(-c2nnc(SCc3nc4ccccc4[nH]3)n2Cc2ccco2)c1	3	0	i	1	i	2	/	/
O=C(c1ccco1)N1CCN(c2c(-c3ccccc3)c3cc(Cl)ccc3[nH]c2=O)CC1	8	52*	i	7	i	7	1.3*	24*
C[C@@H](O)C#Cc1ccc2c(c1)O[C@H](CN(C)C(=O)Nc1ccccc1)[C@@H](C)CN([C@@H](C)CO)S2(=O)=O	0	15*	/	-10	/	/	0	8
Fc1ccc2nc3[nH]c4ccccc4c3nc2c1	7	22*	i	9	i	16	0	-1
CNC(=O)c1c(Cl)cnn1-c1ccccc1	/	-3	i	-9	i	-6	/	/
COc1ccc(CNC(=O)CN(Cc2ccc(Cl)cc2)C(=O)c2csnn2)cc1	2	-2	i	-3	i	/	/	/
Fc1ccc(NCc2nnc3n2CCCCC3)cc1	4	20*	i	-4	i	6	0	3
COc1ccc(C(=O)C2CCCN(Cc3ccc4nonc4c3)C2)cc1OC (configuration not stated)	-4	-7	i	0	i	-8	/	/
Cc1c(C(=O)NCc2ccc(C(F)(F)F)cc2)sc(=O)n1Cc1cccc(F)c1	/	-8	/	9	/	/	/	/
CCOC(=O)CN1C(=O)N[C@@H](c2cccc(C(F)(F)F)c2)[C@H](C(C)=O)[C@H]1C	0	18*	i	1	i	/	-1	-4
Cc1cc(C)c2cc(CN(CCN3CCCC3)C(=O)Nc3ccc(F)cc3)c(=O)[nH]c2c1	2	20*	i	-6	i	1	0	-1
c1cnc(N2CCN(Cc3ccc4c(c3)OCO4)CC2)nc1	0	42*	i	-2	i	4	0	169*
Cc1ccccc1NS(=O)(=O)c1ccc(C(=O)N2CCN(S(=O)(=O)c3ccccc3)CC2)cc1	-16	15*	i	-12	i	/	0	0
Clc1ccc(CN2CCN(c3ncccn3)CC2)cc1Cl	-9	27*	i	-7	i	/	0	112*
CCOC(=O)N1CCC(N2C(=O)c3ccc(C(=O)NCc4ccco4)cc3C2=O)CC1	3	23*	i	-2	i	-9	0	-4
CC1C=Cc2ccccc2N1C(=O)c1ccccc1 (configuration not stated)	3	9	i	2	i	6	/	/
O=C(Nc1ccccc1)C(O)C(O)C(=O)Nc1ccccc1 (configuration not stated)	3	24*	i	-10	i	7	-1	-3
SMILES	TLR9-MyD88 block	HTR2A ag	TMEM16A act	NOD2-RIPK2 inh	ANO1 block	TLR4-MyD88 BLA	OPRM1 ag	m5-HT2A ag conf
Cc1ccc(S(=O)(=O)Nc2nc3ccccc3nc2NCc2ccco2)cc1	-8	6	i	-15	i	-13	/	/
COc1ccc(N2CCN(C(=O)c3ccc(CNS(=O)(=O)c4cc(C)ccc4C)cc3)CC2)cc1	13	25*	i	2	i	/	0	0
CC(Sc1ccccc1)C(=O)Nc1cccc(N(C)S(C)(=O)=O)c1 (configuration not stated)	-5	17*	i	-10	i	3	-1	-5
O=C(CC1(O)C(=O)Nc2ccccc21)c1ccccc1O (configuration not stated)	3	21*	i	4	i	0	-1	-3
CSc1ccccc1C(=O)Nc1ccccc1C	-4	-3	i	-1	i	13	/	/
O=C(CN1CCc2ccccc21)NN1CC(=O)N(c2ccccc2)CC1=O	-1	19*	i	-14	i	/	-1	-4
CCOC(=O)c1c(S(=O)(=O)NCC(=O)Nc2ccccc2F)c(C)n(C)c1C	3	-3	i	4	i	/	/	/
CCOC(=O)C1=NN(c2ccccc2)C2C(=O)N(c3ccccc3OC)C(=O)C12 (configuration not stated)	8	7	i	8	i	/	/	/
COc1ccc(NC(=O)CCCCC#Cc2ccccc2)cc1	-2	2	i	-8	i	/	/	/
CC(C)NC(=O)N(C)C[C@H]1Oc2cc(C#Cc3ccc(F)cc3)ccc2S(=O)(=O)N([C@H](C)CO)C[C@H]1C	5	41*	/	6	/	/	-1	24*
Cc1ccc(C(=O)N=c2sccn2C)cc1C	-4	18*	i	2	i	/	-1	-4
CN(C)S(=O)(=O)c1cccc(COc2cccnc2[N+](=O)[O-])c1	-4	1	i	-3	i	/	/	/
N#C/C(=C/c1ccco1)C(N)=S	6	1	i	-13	i	/	/	/
COc1ccc(/C=C2\CCOC2=O)cc1	4	-3	i	-6	i	8	/	/
C=C(C)c1cccc(C(C)(C)NC(=O)N2CCCCC2CC)c1 (configuration not stated)	9	53*	i	-11	i	0	-1	17*
